{"source": "the supplement of paper PMC10681739", "data": [{"molecular_target": "T1, ETS1 (UniProt P14921)", "T1 sequence": "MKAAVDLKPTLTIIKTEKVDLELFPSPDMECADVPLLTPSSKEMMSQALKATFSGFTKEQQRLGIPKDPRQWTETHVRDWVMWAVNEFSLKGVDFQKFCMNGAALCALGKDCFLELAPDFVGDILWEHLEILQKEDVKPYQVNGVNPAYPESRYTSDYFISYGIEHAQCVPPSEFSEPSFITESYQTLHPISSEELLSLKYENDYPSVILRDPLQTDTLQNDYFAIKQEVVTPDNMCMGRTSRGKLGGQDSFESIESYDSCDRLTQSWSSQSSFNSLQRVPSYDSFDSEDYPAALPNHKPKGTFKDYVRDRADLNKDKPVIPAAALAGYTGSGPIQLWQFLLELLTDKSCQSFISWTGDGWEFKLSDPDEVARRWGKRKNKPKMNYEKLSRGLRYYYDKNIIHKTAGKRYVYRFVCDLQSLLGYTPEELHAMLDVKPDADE", "assay": "ETS1 binding intensity (PBM fluorescence), ETS1 alone (arbitrary fluorescence units); higher = stronger binding", "settings": "ETS1 concentration 1 nM; RUNX1 concentration 0 nM", "values": [{"sequence": "TTGGTTGTTGCCAGAGGATGTGGGTTGGCGGGGGAG", "ETS1 binding intensity": 1690}, {"sequence": "CAAAAGTGCTTCCTCTCGAGGGGTTGTGGTTCTTAC", "ETS1 binding intensity": 396}, {"sequence": "CACTTCCTCCTCGGGGGCCTCAGAAAACCACAGGGC", "ETS1 binding intensity": 413}, {"sequence": "CTGAAACAGGAAGCTGAGGGTGCGGTTGGGGGAGGA", "ETS1 binding intensity": 2210}, {"sequence": "AGCTAAACCCAGTTCCGGTGCTGTGGGGAGCTCAGA", "ETS1 binding intensity": 858}, {"sequence": "GACACAAGAACAGCAGGATGTGGTCAGAGGCGTCGT", "ETS1 binding intensity": 2610}, {"sequence": "GAGGAACCCAAAGTAGGATGTGGTTTTGCAATTGGA", "ETS1 binding intensity": 757}, {"sequence": "CATAGACCGGATGCCTCGTCAACCACAGAAACCAAT", "ETS1 binding intensity": 2620}, {"sequence": "TAGGCTGAAGACTTCCGCCCCGCAGAGGACTTGCCT", "ETS1 binding intensity": 1040}, {"sequence": "CCCGCTCACGCCGGAAGTGGTTTGCGTTTTCAAGAT", "ETS1 binding intensity": 14400}, {"sequence": "GCTCTGGGTCACACAGGATGTGGTTTTTGAAGTTTG", "ETS1 binding intensity": 8060}, {"sequence": "CAAGTAATCTGCTCAGGAAGTGGTTTGAATAGAGGA", "ETS1 binding intensity": 2540}, {"sequence": "TGATAAAACACAGGATGTGGTAAGGGAGCTGGCCAA", "ETS1 binding intensity": 3350}, {"sequence": "TCTCTATGGTTTCCGTTGGGTGTGTGGTTTTTTTGT", "ETS1 binding intensity": 579}, {"sequence": "CAAGCCAGGAAGAGGGCCCTCACCAGAAACCGCACT", "ETS1 binding intensity": 407}, {"sequence": "AACAGGAAGTGGTCTTAGAGATCATGCGGTTCAGAG", "ETS1 binding intensity": 2220}, {"sequence": "AGCGACAGCGGATGCTCTCTGGCCGCAACATTCTTT", "ETS1 binding intensity": 880}, {"sequence": "GGGCCCGGGCCAGGAAGTGGTTTTGCAGAGGTGTTT", "ETS1 binding intensity": 4630}, {"sequence": "CAGGAGCAGTGTAGAGGAAGTGGTTTCCATCACGGA", "ETS1 binding intensity": 2630}, {"sequence": "GGACCGGTGTCTGGCGGATGCGGTCGTGAAGATAGG", "ETS1 binding intensity": 1200}, {"sequence": "TTGATTGGAGCAGGATGTGGTCAGAACAGTATGCAG", "ETS1 binding intensity": 3190}, {"sequence": "AACAGACAGGATGTGGCCTCTGCCAAAACCACCATC", "ETS1 binding intensity": 3250}, {"sequence": "GATGGGCGAGTCAGGAAACCACAGCTCTGAGGGTGG", "ETS1 binding intensity": 607}, {"sequence": "TGAAGCAGGCGGAAGTGCTGTGGTTTCTGGCGACTG", "ETS1 binding intensity": 4090}, {"sequence": "GCCGCTGCCTCTTCCTGTGTGGTTTTTCAGGGCTTA", "ETS1 binding intensity": 651}, {"sequence": "ATAGACTCAGGAAGTGATTGTGGTAAGATTCTATAT", "ETS1 binding intensity": 1460}, {"sequence": "AATTGAGACAGGAAATGTTGGTTTGTGGTCAGGCAC", "ETS1 binding intensity": 5020}, {"sequence": "TGAGCAAGTTCCTTCCTGTCTGTGGTCCAGGGTTTA", "ETS1 binding intensity": 757}, {"sequence": "GCACTGTAGGCAGGATGTGGGCAGGGGAAACTCAGG", "ETS1 binding intensity": 3720}, {"sequence": "TCCCTCATGAGCTTCTTCCGCCCGCAACACGAGACT", "ETS1 binding intensity": 481}, {"sequence": "GGGTCTCCAGGAAGCCACTCACCACAAACTTTGACA", "ETS1 binding intensity": 482}, {"sequence": "GGGACAGACTCTCCAGGATGTGGTTGGATTTTGGGC", "ETS1 binding intensity": 1520}, {"sequence": "ACAGGAAATGACTTAGGGAAAGTCCCAACCGCAATC", "ETS1 binding intensity": 2800}, {"sequence": "TGGCAGCGGGTGCGGAAACCACAGGCCTCCAGGCTT", "ETS1 binding intensity": 701}, {"sequence": "ATGTGCCCAAAGGATGTCACCGCAAAGATCATAGGA", "ETS1 binding intensity": 561}, {"sequence": "ATGAACCACTTCCTGTGTGTTCCCACAGAGGTCAGG", "ETS1 binding intensity": 2670}, {"sequence": "AAGAAAAAGGGAGGATGTGGTTTAGCAAAAGCACTG", "ETS1 binding intensity": 1420}, {"sequence": "ACTCCAGAGGAAGTGGCAAGACGAGCGCGGTAACGG", "ETS1 binding intensity": 1080}, {"sequence": "GAGCATAGCCTAGCAGGATGTGGTTAAATACATTTG", "ETS1 binding intensity": 3320}, {"sequence": "GCGCGGACAGAGAAAGGATGTGGTATAGCAGAAAGT", "ETS1 binding intensity": 1500}]}, {"molecular_target": "RUNX1 (UniProt Q01196)", "sequence (Q01196 whole entry)": "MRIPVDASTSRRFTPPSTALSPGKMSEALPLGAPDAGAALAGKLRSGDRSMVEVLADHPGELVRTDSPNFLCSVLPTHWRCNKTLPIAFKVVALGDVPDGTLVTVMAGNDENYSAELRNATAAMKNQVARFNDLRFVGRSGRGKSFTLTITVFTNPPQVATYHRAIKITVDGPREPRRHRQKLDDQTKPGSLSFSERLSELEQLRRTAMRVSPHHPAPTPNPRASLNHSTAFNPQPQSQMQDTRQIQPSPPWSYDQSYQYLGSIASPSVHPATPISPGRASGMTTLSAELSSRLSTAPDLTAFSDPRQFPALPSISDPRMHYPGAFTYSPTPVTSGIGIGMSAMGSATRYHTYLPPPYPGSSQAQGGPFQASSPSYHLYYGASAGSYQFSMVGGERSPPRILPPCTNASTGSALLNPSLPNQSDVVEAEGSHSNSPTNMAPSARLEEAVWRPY", "assay": "RUNX1 binding intensity (PBM fluorescence), RUNX1 alone (arbitrary fluorescence units); higher = stronger binding", "settings": "RUNX1 concentration 2 nM; ETS1 concentration 0 nM", "procedure": "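Cooperative gcPBM on 36-bp genomic probes with neighbouring ETS1 and RUNX1 sites. Recombinant human RUNX1 (2 nM) was incubated alone or with ETS1 (25 nM) and detected with anti-RUNX1 antibody plus Alexa488 secondary. Values are medians over 4 replicate spots; the RUNX1+ETS1 data were normalised to the RUNX1-only data. The probes sit in constant array flanks that are not printed.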", "values": [{"sequence": "TTGGTTGTTGCCAGAGGATGTGGGTTGGCGGGGGAG", "RUNX1 binding intensity": 897}, {"sequence": "CAAAAGTGCTTCCTCTCGAGGGGTTGTGGTTCTTAC", "RUNX1 binding intensity": 716}, {"sequence": "CACTTCCTCCTCGGGGGCCTCAGAAAACCACAGGGC", "RUNX1 binding intensity": 1110}, {"sequence": "CTGAAACAGGAAGCTGAGGGTGCGGTTGGGGGAGGA", "RUNX1 binding intensity": 811}, {"sequence": "AGCTAAACCCAGTTCCGGTGCTGTGGGGAGCTCAGA", "RUNX1 binding intensity": 741}, {"sequence": "GACACAAGAACAGCAGGATGTGGTCAGAGGCGTCGT", "RUNX1 binding intensity": 722}, {"sequence": "GAGGAACCCAAAGTAGGATGTGGTTTTGCAATTGGA", "RUNX1 binding intensity": 1020}, {"sequence": "CATAGACCGGATGCCTCGTCAACCACAGAAACCAAT", "RUNX1 binding intensity": 1000}, {"sequence": "TAGGCTGAAGACTTCCGCCCCGCAGAGGACTTGCCT", "RUNX1 binding intensity": 839}, {"sequence": "CCCGCTCACGCCGGAAGTGGTTTGCGTTTTCAAGAT", "RUNX1 binding intensity": 741}, {"sequence": "GCTCTGGGTCACACAGGATGTGGTTTTTGAAGTTTG", "RUNX1 binding intensity": 1210}, {"sequence": "CAAGTAATCTGCTCAGGAAGTGGTTTGAATAGAGGA", "RUNX1 binding intensity": 743}, {"sequence": "TGATAAAACACAGGATGTGGTAAGGGAGCTGGCCAA", "RUNX1 binding intensity": 682}, {"sequence": "TCTCTATGGTTTCCGTTGGGTGTGTGGTTTTTTTGT", "RUNX1 binding intensity": 1130}, {"sequence": "CAAGCCAGGAAGAGGGCCCTCACCAGAAACCGCACT", "RUNX1 binding intensity": 907}, {"sequence": "AACAGGAAGTGGTCTTAGAGATCATGCGGTTCAGAG", "RUNX1 binding intensity": 787}, {"sequence": "AGCGACAGCGGATGCTCTCTGGCCGCAACATTCTTT", "RUNX1 binding intensity": 769}, {"sequence": "GGGCCCGGGCCAGGAAGTGGTTTTGCAGAGGTGTTT", "RUNX1 binding intensity": 763}, {"sequence": "CAGGAGCAGTGTAGAGGAAGTGGTTTCCATCACGGA", "RUNX1 binding intensity": 862}, {"sequence": "GGACCGGTGTCTGGCGGATGCGGTCGTGAAGATAGG", "RUNX1 binding intensity": 710}, {"sequence": "TTGATTGGAGCAGGATGTGGTCAGAACAGTATGCAG", "RUNX1 binding intensity": 794}, {"sequence": "AACAGACAGGATGTGGCCTCTGCCAAAACCACCATC", "RUNX1 binding intensity": 869}, {"sequence": "GATGGGCGAGTCAGGAAACCACAGCTCTGAGGGTGG", "RUNX1 binding intensity": 950}, {"sequence": "TGAAGCAGGCGGAAGTGCTGTGGTTTCTGGCGACTG", "RUNX1 binding intensity": 939}, {"sequence": "GCCGCTGCCTCTTCCTGTGTGGTTTTTCAGGGCTTA", "RUNX1 binding intensity": 1050}, {"sequence": "ATAGACTCAGGAAGTGATTGTGGTAAGATTCTATAT", "RUNX1 binding intensity": 829}, {"sequence": "AATTGAGACAGGAAATGTTGGTTTGTGGTCAGGCAC", "RUNX1 binding intensity": 1170}, {"sequence": "TGAGCAAGTTCCTTCCTGTCTGTGGTCCAGGGTTTA", "RUNX1 binding intensity": 747}, {"sequence": "GCACTGTAGGCAGGATGTGGGCAGGGGAAACTCAGG", "RUNX1 binding intensity": 827}, {"sequence": "TCCCTCATGAGCTTCTTCCGCCCGCAACACGAGACT", "RUNX1 binding intensity": 1280}, {"sequence": "GGGTCTCCAGGAAGCCACTCACCACAAACTTTGACA", "RUNX1 binding intensity": 1080}, {"sequence": "GGGACAGACTCTCCAGGATGTGGTTGGATTTTGGGC", "RUNX1 binding intensity": 754}, {"sequence": "ACAGGAAATGACTTAGGGAAAGTCCCAACCGCAATC", "RUNX1 binding intensity": 1230}, {"sequence": "TGGCAGCGGGTGCGGAAACCACAGGCCTCCAGGCTT", "RUNX1 binding intensity": 1480}, {"sequence": "ATGTGCCCAAAGGATGTCACCGCAAAGATCATAGGA", "RUNX1 binding intensity": 1250}, {"sequence": "ATGAACCACTTCCTGTGTGTTCCCACAGAGGTCAGG", "RUNX1 binding intensity": 742}, {"sequence": "AAGAAAAAGGGAGGATGTGGTTTAGCAAAAGCACTG", "RUNX1 binding intensity": 920}, {"sequence": "ACTCCAGAGGAAGTGGCAAGACGAGCGCGGTAACGG", "RUNX1 binding intensity": 728}, {"sequence": "GAGCATAGCCTAGCAGGATGTGGTTAAATACATTTG", "RUNX1 binding intensity": 747}, {"sequence": "GCGCGGACAGAGAAAGGATGTGGTATAGCAGAAAGT", "RUNX1 binding intensity": 727}]}]}
